{
  "source": "PubChem BioAssay AID504332",
  "about": "(National Center for Advancing Translational Sciences (NCATS), 2011)",
  "note": "“And” between values parts separate entries of the source, which are not always exact repeats. Equal entries are not always repeated. In all, about 350,000 compounds went through this assay and about 31,000 (8.9%) were called active. Not shown: some 15% with an inconclusive outcome. This is one part of a sample in which actives are shown more often than they occur. Calls come from the whole dose curve; as a rule, active = well fitted inhibition curve with a large enough effect; inconclusive = small, poorly fitted or top-dose-only effect; inactive = no such curve, though single readings can be large or run the other way. % is set by controls: 0 for no effect and ±100 for the full control effect; potency is the fitted concentration of half-maximal effect.",
  "data": [
    {"target": "Histone-lysine N-methyltransferase EHMT2 (Homo sapiens) (UniProt Q96KQ7)", "sequence (Q96KQ7 913-1193 limits assumed)": "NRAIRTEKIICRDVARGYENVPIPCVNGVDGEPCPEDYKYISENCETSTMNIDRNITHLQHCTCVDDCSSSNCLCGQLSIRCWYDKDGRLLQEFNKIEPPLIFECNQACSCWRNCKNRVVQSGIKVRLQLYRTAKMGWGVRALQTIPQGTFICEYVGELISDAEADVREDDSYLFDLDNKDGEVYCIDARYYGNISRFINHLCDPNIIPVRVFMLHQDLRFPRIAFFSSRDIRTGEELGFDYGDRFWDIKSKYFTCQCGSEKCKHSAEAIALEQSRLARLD", "experiment": "qHTS Assay for Inhibitors of Histone Lysine Methyltransferase G9a; note: nearly all actives have a fitted effect of over 75% in size", "settings": "G9a H3K9 monomethylation, AlphaScreen, 2 h; series mostly up to 59 µM; activity, negative = inhibition: at the top concentration", "outline": "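AlphaScreen detection with an anti-monomethyl H3K9 antibody quantified product after a 2 h room-temperature reaction containing 500 nM biotinylated H3K9 peptide, 20 µM SAM and 20 nM enzyme, which had been preincubated 15 min with compound.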", "values": [
      {"smiles": "CCc1cnc2c(c1SCC(=O)N1CCC(C)CC1)c(=O)n(C)c(=O)n2C", "activity, negative = inhibition": "9.16% (inactive)"},
      {"smiles": "O=C1C(=O)N(CCCO)C(c2ccccc2)/C1=C(\\O)c1ccc(Br)cc1", "note": "(stereo not drawn)", "activity, negative = inhibition": "12.3% [at 0.501 µM] (inactive)"},
      {"smiles": "CCCc1ccc(OCC(=O)NNC(=S)NC(=O)c2ccco2)cc1", "Potency": "2.24 µM (active)"},
      {"smiles": "O=C(CCNS(=O)(=O)c1cccs1)N1CCN(c2ccc(F)cc2)CC1", "activity, negative = inhibition": "0.949% (inactive)"},
      {"smiles": "CCOc1ccc(S(=O)(=O)Nc2cccc(C(=O)NCC3(N4CCCCC4)CCCCC3)c2)cc1", "activity, negative = inhibition": "19.1% [at 0.501 µM] (inactive)"},
      {"smiles": "N#CC1=C(N)N(c2ccccc2)C2=C(C(=O)CCC2)C1c1ccccc1", "note": "(stereo not drawn)", "activity, negative = inhibition": "-1.58% (inactive)"},
      {"smiles": "COc1ccc(C(=O)Nc2ccc3nc(N4CCCCC4)cc(C)c3c2)cc1OC", "activity, negative = inhibition": "1.41% (inactive)"},
      {"smiles": "OC(c1ccc(Cl)cc1)C(CN1CCOCC1)c1ccccc1", "note": "(stereo not drawn)", "activity, negative = inhibition": "-30.5% [at 2.33 µM] (inactive)"},
      {"smiles": "COc1ccc(CCNc2ncnc3c2cnn3-c2ccc(C)cc2)cc1", "activity, negative = inhibition": "5.54% (inactive)"},
      {"smiles": "Cn1c(=O)c2c(nc(SCC(=O)Nc3ccc(F)cc3)n2Cc2ccccc2)n(C)c1=O", "activity, negative = inhibition": "12.4% (inactive)"},
      {"smiles": "Cc1ccc(C)c(C(=O)COC(=O)Cn2[nH]c(=O)c3ccccc3c2=O)c1", "activity, negative = inhibition": "11.2% [at 12.7 µM] (inactive)"},
      {"smiles": "O=C(Cn1nnc2ccccc2c1=O)NCc1ccc(Cl)cc1", "activity, negative = inhibition": "13.5% [at 102 µM] (inactive)"},
      {"smiles": "CCCCN(CC)CCCNC(=O)Cn1ncc2c([nH]c3ccc(C)cc32)c1=O", "activity, negative = inhibition": "-32.3% (inactive)"},
      {"smiles": "CN(CC(=O)NCc1ccc2c(c1)OCO2)CC(=O)Nc1ccc(F)c(F)c1F", "activity, negative = inhibition": "2.14% [at 12.7 µM] (inactive)"},
      {"smiles": "COCCN1C(=O)C(=O)/C(=C(/O)c2ccc(S(=O)(=O)N3CCOCC3)cc2)C1c1ccc(OC)c(OC)c1", "note": "(stereo not drawn)", "activity, negative = inhibition": "-13% [at 102 µM] (inactive)"},
      {"smiles": "COc1ccc([N+](=O)[O-])cc1-c1nc2ccccc2nc1-c1ccccc1", "activity, negative = inhibition": "7.8% [at 0.501 µM] (inactive)"},
      {"smiles": "O=C(C1CC1)N1CCc2cc(Br)cc(S(=O)(=O)N3CCN(c4ccccc4F)CC3)c21", "activity, negative = inhibition": "-8.58% (inactive)"},
      {"smiles": "O=S(=O)(O)c1nc2ccccc2n1Cc1ccc(Cl)cc1", "Potency": "50.1 µM (active)"},
      {"smiles": "O=[N+]([O-])c1ccc(N2CCN(S(=O)(=O)c3ccc4ccccc4c3)CC2)cc1NCc1ccco1", "activity, negative = inhibition": "-41.4% (inactive)"},
      {"smiles": "Cc1cc(C)c(NC(=O)c2cc3sc(Cl)cc3n2C)c(C)c1", "activity, negative = inhibition": "5.54% (inactive)"},
      {"smiles": "Cc1[nH]c2ccc(S(N)(=O)=O)cc2c1C", "activity, negative = inhibition": "-7.63% (inactive)"},
      {"smiles": "Cc1ccc(NC(=O)CSc2nc3c([nH]c4ccccc43)c(=O)n2-c2ccccc2)c(C)c1", "activity, negative = inhibition": "11.1% (inactive)"},
      {"smiles": "CCOC(=O)C(C)n1cnc2sc(C)c(C)c2c1=O", "note": "(stereo not drawn)", "activity, negative = inhibition": "-9.24% (inactive)"},
      {"smiles": "CC(=O)Cc1nsc(NC(=O)c2ccc(Cl)cc2Cl)n1", "activity, negative = inhibition": "-27.6% [at 102 µM] (inactive)"},
      {"smiles": "Cc1ccccc1CNC(=O)C(=O)NCC(c1cccs1)S(=O)(=O)c1cccs1", "note": "(stereo not drawn)", "activity, negative = inhibition": "4.09% (inactive)"},
      {"smiles": "C=CCn1c(COc2ccccc2C)nnc1SCC(=O)O", "activity, negative = inhibition": "-44.1% (inactive)"},
      {"smiles": "CN(C(=O)COC(=O)CCCc1c[nH]c2ccccc12)c1c(N)n(Cc2ccccc2)c(=O)[nH]c1=O", "activity, negative = inhibition": "16.6% (inactive)"},
      {"smiles": "O=C(CCSCc1cccc(F)c1)NCc1ccccc1", "activity, negative = inhibition": "-6.15% (inactive)"},
      {"smiles": "O=C(CSc1nnc(-c2cccnc2)n1CCc1ccccc1)NCc1ccccc1", "activity, negative = inhibition": "16.6% (inactive)"},
      {"smiles": "CSCCC(NC(=O)COc1ccccc1)C(=O)N(C)CC(=O)Nc1ccc(C)cc1", "note": "(stereo not drawn)", "activity, negative = inhibition": "-0.305% (inactive)"},
      {"smiles": "Cc1noc(C)c1COc1ccc(C(=O)NCCOc2ccccc2)cc1", "activity, negative = inhibition": "19.8% [at 12.7 µM] (inactive)"},
      {"smiles": "O=c1cc(N2CCN(Cc3ccccc3)CC2)c(-c2ccccc2)n[nH]1", "activity, negative = inhibition": "88.4% (inactive)"},
      {"smiles": "CCCCOc1ccc(C(=O)Nc2cccc(-c3nc4ccccc4o3)c2C)cc1", "activity, negative = inhibition": "-21% (inactive)"},
      {"smiles": "COc1cccc(CC(=O)Nc2ccc(-c3csc(C)n3)cc2)c1", "activity, negative = inhibition": "-3.28% (inactive)"},
      {"smiles": "CCOC(=O)c1[nH]c2ccc(OC)cc2c1NC(=O)N1CCOCC1", "Potency": "50.1 µM (active)"},
      {"smiles": "O=C(CSc1cccc[n+]1[O-])c1ccc(-c2ccccc2)cc1", "Potency": "3.55 µM (active)"},
      {"smiles": "Cc1nc2ccn(Cc3cccnc3)c(=O)c2cc1C(=O)N1CCN(c2ccccc2F)CC1", "activity, negative = inhibition": "7.35% (inactive)"},
      {"smiles": "CC(=O)Cc1nsc(NC(=O)c2csc3c2CCCC3)n1", "Potency": "2.51 µM (active)"},
      {"smiles": "O=c1c([N+](=O)[O-])cc(C(F)(F)F)cn1Cc1cccc(Cl)c1", "activity, negative = inhibition": "71.8% (inactive)"},
      {"smiles": "COc1ccc(Cl)cc1N(C)C(=O)c1cc2c(=O)oc3ccc(C)cc3c2s1", "activity, negative = inhibition": "4.3% (inactive)"},
      {"smiles": "Cc1ccccc1-c1nc(C#N)c(NCc2ccco2)o1", "Potency": "39.8 µM (active)"},
      {"smiles": "CCOc1ccc(NC(=O)c2c(NC(=O)Cc3ccccc3)sc3c2CCCCC3)cc1", "Potency": "1.12 µM (active)"},
      {"smiles": "CN(C)S(=O)(=O)c1cc(C(=O)Nc2ccn(C)n2)c(Cl)cc1Cl", "activity, negative = inhibition": "19.1% [at 12.7 µM] (inactive)"},
      {"smiles": "COc1ccc(S(=O)(=O)N2CCN(CC(=O)N3c4ccccc4CC3C)CC2)cc1OC", "note": "(stereo not drawn)", "Potency": "56.2 µM (active)"},
      {"smiles": "O=C(NCCCN1CCOCC1)c1cc(-c2ccccc2F)no1", "activity, negative = inhibition": "20.4% [at 102 µM] (inactive)"},
      {"smiles": "CC(=O)Nc1cccc(C(=O)OCC(=O)Nc2nnc(-c3ccccc3)o2)c1", "activity, negative = inhibition": "-0.909% [at 102 µM] (inactive)"},
      {"smiles": "Cc1noc(NS(=O)(=O)c2ccc(N/C=C/C(=O)c3ccccc3)cc2)c1C", "activity, negative = inhibition": "-38.3% [at 2.33 µM] (inactive)"},
      {"smiles": "COc1ccc(-n2cnc3cc(NCc4ccco4)ccc32)cc1", "Potency": "44.7 µM (active)"},
      {"smiles": "CC(C(=O)N1CCc2ccccc21)N(C)CC(=O)Nc1ccc(F)cc1", "note": "(stereo not drawn)", "activity, negative = inhibition": "13.8% [at 12.7 µM] (inactive)"},
      {"smiles": "Cc1cc([N+](=O)[O-])ccc1NC(=O)c1ccc(NC(=O)C(C)C)cc1", "activity, negative = inhibition": "-4.16% [at 102 µM] (inactive)"},
      {"smiles": "O=C(O)/C=C/C(=O)NNc1ccc([N+](=O)[O-])cc1", "Potency": "7.94 µM (active)"},
      {"smiles": "CC(C)Nc1nnc(SCC(=O)/C=C2\\N(C)c3ccccc3C2(C)C)s1", "activity, negative = inhibition": "-11.2% (inactive)"},
      {"smiles": "Cc1ccc(C2CC2C(=O)NN)cc1", "note": "(stereo not drawn)", "activity, negative = inhibition": "8.33% [at 102 µM] (inactive)"},
      {"smiles": "O=C(N/N=C\\C1CC=CCC1)c1ccc(Br)o1", "note": "(stereo not drawn)", "activity, negative = inhibition": "11.4% [at 102 µM] (inactive)"},
      {"smiles": "COc1ccc(Cc2n[nH]c(=S)n2NC(=O)Nc2ccc(C)cc2)cc1", "Potency": "8.91 µM (active)"},
      {"smiles": "COc1ccc(NC(=O)CSC2=Nc3ccccc3C3=NC(CC(=O)NCc4ccccc4OC)C(=O)N23)cc1Cl", "note": "(stereo not drawn)", "activity, negative = inhibition": "-1.6% (inactive)"},
      {"smiles": "Oc1ccc(Cn2cc[nH]c2=S)cc1", "Potency": "3.16 µM (active) and 2.99 µM (active)"},
      {"smiles": "COc1ccc(C(=O)CSc2c(C(C)C)cnc3c2c(=O)n(C)c(=O)n3C)cc1", "activity, negative = inhibition": "-3.65% (inactive)"},
      {"smiles": "Nc1c(Cl)cc(-c2csc(N3CCCC3c3nc4cc(Cl)c(Cl)cc4n3CCOCCO)n2)cc1Cl", "note": "(stereo not drawn)", "activity, negative = inhibition": "23.4% [at 102 µM] (inactive)"},
      {"smiles": "S=C(NCc1ccc2c(c1)OCO2)NCc1ccco1", "Potency": "31.6 µM (active)"},
      {"smiles": "O=C(COc1ccccc1)Nc1cc2c3c(c1)CC(=O)N3CCC2", "activity, negative = inhibition": "3.1% [at 102 µM] (inactive)"},
      {"smiles": "Cc1ccc(S(=O)(=O)N2CCN(Cc3cccc(C)c3O)CC2)cc1", "activity, negative = inhibition": "12.4% (inactive)"},
      {"smiles": "COc1cc(NC(=O)CN2C(=O)NC(C)(c3ccc(OC(F)F)cc3)C2=O)cc(OC)c1OC", "note": "(stereo not drawn)", "activity, negative = inhibition": "9.2% [at 102 µM] (inactive)"}
    ]}
  ]
}
